An excerpt weighted towards active compounds, which were near 1.4% of everything screened.
CCHF vOTU inh: blocks the CCHF virus ovarian tumor domain protease | CCHFV vOTU protease, Pep-AMC fluorescence | inhibition, % at 11.5 µM | actives 0.55% (n = 370,000); in the data active means inhibition above about 30%
MazEF act: MazEF (E. coli) toxin RNase activation | P0AE70 | FAM/BHQ RNA-DNA oligo cleavage fluorescence, 5 h | activation, % at 20 µM | actives 0.32% (n = 350,000) | AID 504720; in the data active means activation above about 50%
Target sequence (P0AE70 whole entry, looked up): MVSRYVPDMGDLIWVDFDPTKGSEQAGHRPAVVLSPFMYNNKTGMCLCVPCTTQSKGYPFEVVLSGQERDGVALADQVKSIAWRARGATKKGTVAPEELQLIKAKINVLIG
DUSP3 inh: DUSP3 (human) phosphatase inhibition. recombinant VHR phosphatase, pNPP absorbance. inhibition, % at 13.3 µM. P51452. actives 0.52% (n = 290,000); in the data active means inhibition above about 50%
Target sequence (P51452 whole entry, looked up): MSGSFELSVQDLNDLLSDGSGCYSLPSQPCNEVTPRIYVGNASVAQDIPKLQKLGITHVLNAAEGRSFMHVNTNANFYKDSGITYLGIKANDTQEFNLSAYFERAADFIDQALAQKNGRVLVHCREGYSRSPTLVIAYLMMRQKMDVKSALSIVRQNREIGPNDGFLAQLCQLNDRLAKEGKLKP
3CLpro inhibitor: SARS-CoV 3CLpro protease inhibition | recombinant SARS-CoV 3CLpro, quenched FRET peptide cleavage | inhibition, % at 6 µM | actives 0.14% (n = 290,000) | AID 1706; in the data active means inhibition above about 12%
BJeLR lethal: BJeLR cell viability loss; BJeLR (HRASV12) viability, CellTiter-Glo ATP luminescence, 48 h; inhibition, % (no concentration beside the values); actives 0.17% (n = 300,000); in the data active means inhibition above about 50%
Numbers stand for hits; 0 = inactive; - = not tested or not shown; + = active, no number; ! = repeats disagree.

SMILES | CCHF vOTU inh | MazEF act | DUSP3 inh | 3CLpro inhibitor | BJeLR lethal
O=C(NCc1ccccc1)c1c(Cl)nc(Cl)c(Cl)c1Cl | 0 | 0 | 0 | 0 | 70
O=C(Nc1ccc(OC(F)(F)F)cc1)Nc1nc2ncccn2c1-c1ccc(C(F)(F)F)cc1 | 0 | - | - | - | -
OCCCCNCc1ccc(OCc2ccccc2)cc1 | 0 | 0 | 52 | 0 | 0
CCOC(=O)CC[C@H]1CC[C@]2(CCCN(S(C)(=O)=O)C2)O1 | 0 | - | - | - | -
C=CCN(CC#Cc1ccc(OC)cc1)CC=C | 0 | - | - | - | -
CCC(C)[C@H](NC(=O)N1CCn2c1nc1ccccc12)C(=O)NCc1ccccc1 (stereo partly drawn) | 0 | 0 | 50 | 0 | 0
COc1ccc(-n2c(SCC(=O)N3CCCCC3C)nnc2-c2ccncc2)cc1 (stereo not drawn) | 0 | - | - | - | -
OCCCCNCc1ccc(OCc2ccccc2Cl)cc1 | 0 | 0 | 0 | 0 | 0
CC(=O)c1cc(CN2CCC(n3nccc3NC(=O)c3ccccc3C)CC2)cs1 | 0 | 0 | 59 | 0 | 0
COc1ccccc1OCCCC(=O)NC(C)c1ccccc1 (stereo not drawn) | 0 | 0 | 0 | 0 | 0
Cc1ccc(-n2nc3c(=O)n(CC(=O)NCc4ccc(C)o4)nc(C)c3c2C)cc1 | 0 | 0 | 53 | 0 | 0
CC(C)C1CC(CCNCc2ccc(N(C)C)cc2)(c2ccccc2)CCO1 (stereo not drawn) | 0 | 0 | 0 | 0 | 0
CCSc1ncc(Cl)c(C(=O)Nc2sc3c(c2C(=O)NCc2cccnc2)CCCC3)n1 | 0 | 112 | 0 | 0 | 0
N#Cc1sc2nc(-c3ccccc3)cc(-c3ccco3)c2c1N | 59 | 0 | 0 | 0 | 0
CCC1(C)NC(C(=O)O)Cc2c1[nH]c1ccccc21 (stereo not drawn) | 0 | 0 | 60 | 0 | 0
CCn1nc(NC(=O)C(C)(C)C)c2cc3cccc(C)c3nc21 | 0 | 0 | 0 | 0 | 0
COc1ccc(CCC(=O)NC(C)c2ccccc2)cc1OC (stereo not drawn) | 0 | 0 | 57 | 0 | 0
COc1ccc(S(=O)(=O)N2CCc3ccccc3C2)cc1 | 0 | 0 | 51 | 0 | 0
O=c1cc(CSc2nnc(COc3ccc(Cl)cc3)o2)c2ccccc2[nH]1 | 0 | 51 | 0 | 0 | 0
CC(NC(=O)CN(C)S(=O)(=O)c1cccc2nsnc12)c1ccccc1 (stereo not drawn) | 0 | 97 | 0 | 0 | 0
Nc1cc2nsnc2cc1Br | 97 | 0 | 52 | 0 | 0
COC(=O)C1CN(Cc2ccccc2)CCS(=O)(=O)N1Cc1ccccc1F (stereo not drawn) | 0 | - | - | - | -
O=C1c2ccccc2C(=O)N1C/C=C/c1ccccc1 | 0 | 0 | 0 | 0 | 0
CCCCC(=O)Nc1ccc(C(=O)NCC2COc3ccccc3O2)cc1 (stereo not drawn) | 0 | - | - | - | -
COc1ccccc1Nc1nc2c(C)cccc2cc1C#N | 0 | 98 | 0 | 0 | 0
SMILES | CCHF vOTU inh | MazEF act | DUSP3 inh | 3CLpro inhibitor | BJeLR lethal
O=C(COC(=O)c1ccc2c(c1)OCCO2)Nc1cc(Cl)ccc1Cl | 0 | 53 | 0 | 0 | 0
CCN(C(=O)CSc1nnc(CNc2cccc(OC)c2)n1C1CCCCC1)C1CCS(=O)(=O)C1 (stereo not drawn) | 0 | 0 | 55 | 0 | 0
COc1ccc(-n2ncc3c2CC(C)(C)CC3NC(=O)CCCN2CCCC2=O)cc1 (stereo not drawn) | 0 | 0 | 57 | 0 | 0
CCOC(=O)c1c(S(=O)(=O)N(C)Cc2ccccc2)c(C)n(C)c1C | 0 | 0 | 58 | 0 | 0
Cc1ccc(NC(=O)C2C3C=CC4(O3)C2C(=O)N(CCCN2CCCC2)C4C(=O)NC2CCCCC2)cc1Cl (stereo not drawn) | 0 | 0 | 53 | 0 | 0
CC1CCCCN1CCCNC(=O)c1ccc(Br)cc1 (stereo not drawn) | 0 | 0 | 58 | 0 | 0
COc1cc(NC(=O)CCc2nnc3ccc(N4CCC5(CC4)OCCO5)nn23)cc(OC)c1 | 0 | 0 | 0 | 0 | 0
CCCN(CC1CC1)C(=O)CSc1nnc(-c2ccco2)n1N | - | - | 0 | 0 | 0
COc1cc(/C=C2\N=C(c3ccccc3)OC2=O)ccc1OC(C)=O | 0 | 0 | 0 | 0 | 0
COc1cc(NC(=O)c2ccc(Br)cc2)c(OC)cc1NC(=O)c1ccccc1 | 0 | 0 | 0 | 0 | 0
O=C(NCC(c1cccs1)N1CCOCC1)c1ccccc1NS(=O)(=O)c1cccc([N+](=O)[O-])c1 (stereo not drawn) | 0 | 0 | 56 | 0 | 0
COc1cc2c(=O)n(CCC(=O)NCC3CCCO3)c(=O)n(CC(=O)c3ccc(Cl)cc3)c2cc1OC (stereo not drawn) | 0 | 0 | 51 | 0 | 0
COc1cccc(OCc2nnc(SCc3cc(=O)[nH]c4ccccc34)o2)c1 | 0 | 0 | 0 | 0 | 0
COc1cc([N+](=O)[O-])cc(/C=N/NC(=O)C(C)Nc2cccc3ccccc23)c1O (stereo not drawn) | 0 | 0 | 0 | 0 | 0
CCCCNC(=O)C[C@H]1C[C@@]2(C(=O)OC)C(=C[C@H](C(C)C)O[C@@H]2C2CC2)N(Cc2ccco2)C1=O | 0 | - | - | - | -
CCOc1ccc(S(=O)(=O)Nc2ccccc2C(=O)Nc2ccccc2N2CCOCC2)cc1 | 0 | 0 | 0 | 0 | 0
CCOC(=O)Nc1ccc2c(c1)N(CCCN(C)C)c1ccccc1CC2 | 0 | 0 | 0 | 0 | 0
CC(C)C(=O)c1cc2c(cc1NC(=O)c1cccs1)OCCO2 | 0 | 0 | 53 | 0 | 0
O=C(Nc1nccs1)C1(C(=O)C2CC2)CC(c2ccccn2)=NO1 (stereo not drawn) | 0 | - | - | - | -
O=C(N/N=C/c1ccc(OC(=O)c2ccc3c(c2)OCO3)cc1)c1cncc(Br)c1 | 0 | 0 | 51 | 0 | 0
Cc1ccc2c(c1)-c1ncc(C(=O)c3cc(Br)ccc3O)cc1CO2 | 0 | - | 56 | 0 | 0
CCCC[C@H](C(=O)N(C)c1cccc(OC)c1)[C@@H](O)c1ccc(C(C)=O)cc1 | 0 | - | - | - | -
Cn1c(SCC(=O)Nc2ccc3nc(SCC(=O)NC4CC4)sc3c2)nnc1-c1ccccc1 | 0 | 0 | 0 | 0 | 0
CCc1ccc2nc(N(CCCN(C)C)C(=O)c3ccc(S(=O)(=O)N4CCc5ccccc5C4)cc3)sc2c1 | 0 | 0 | 0 | 0 | 0
O=c1c2ccccc2nc(/C=C/c2ccc([N+](=O)[O-])o2)n1-c1ccc(O)cc1 | 0 | 0 | 0 | 0 | 64
Cc1[nH][nH]c(=O)c1C(c1ccc(-c2ccc(C(=O)O)cc2)o1)c1c(C)[nH][nH]c1=O | 0 | 0 | 0 | 0 | -
CS(=O)(=O)c1ccc(NCC2CCCO2)c([N+](=O)[O-])c1 (stereo not drawn) | 0 | 0 | 0 | 0 | 0
CC(NC(=O)CN1CCc2ccccc21)c1ccccc1 (stereo not drawn) | 0 | 0 | 54 | 0 | 0
CCOC(=O)C/C(C)=N/NC(=O)Nc1ccccc1 | 0 | 0 | 0 | 0 | 0
Nc1ccc2nc(-c3ccccc3)c(-c3ccccc3)nc2c1 | 0 | 0 | 0 | 0 | 0

Assay outcomes: PubChem BioAssay, several laboratories
